Laboratory results reported in PubChem BioAssay (NCI).
The panel holds about 83,000 compounds, 20% with a hit somewhere; the sample as a whole holds those more often.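 Percent growth is the endpoint: 0 to 100 indicates growth inhibition (40 means 60% inhibition), 0 means no net growth, and negative values indicate cell death.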 A number with no mark means an inactive call. The calls were made as follows: active = growth percent below 10; inactive = the rest.

tested on: HL-60(TB) leukemia; test: NCI-60 one-dose screen, 48 h (100 = growth as untreated, 0 = no growth, -100 = all killed); details: 10 µM unless noted

| SMILES | growth [%] |
| --- | --- |
| COc1cc2c(cc1OC)-c1ccc3cc4c(cc3c1N(CCCN(C)C)C2)OCO4 | 30.4 |
| Cc1ccc(-c2cc3c(cc2O)C2CCCCC2(N2CCOCC2)O3)cc1 (centres undefined) | 96.1 |
| COc1ccc(Nc2cnc3cc(NS(=O)(=O)c4ccc(C)cc4)ccc3n2)cc1 | 70 |
| C[C@H](CCCC(=O)NCC#CCN1CCN(C)CC1)[C@H]1CC[C@H]2[C@@H]3CC[C@@H]4CC(=O)CC[C@]4(C)[C@H]3CC[C@]12C | 94.3 |
